Targets with a hit are over-represented here; the source holds about 8,800 in all. About 0.5% of all pairs of compound and target were hits. Unmarked numbers belong to inactive results.
Columns and labels:
Experiment in all cases: log2 fold change, soluble protein after heating vs DMSO (PISA); higher = thermal stabilisation; K562 lysate, 10 uM; active = over 0.2 and 3.5 SD of the protein, either way, in both replicates (recomputed)
nilotinib = compound: Cc1cn(-c2cc(NC(=O)c3ccc(C)c(Nc4nccc(-c5cccnc5)n4)c3)cc(C(F)(F)F)c2)cn1 [nilotinib]
In short: (§1)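 K562 pellets were dounce-homogenised in PBS pH 7.4 containing 1 mM MgCl2, and the crude extract, at 1 mg/mL protein, was exposed to 10 μM compound for 30 min. Aliquots were heated for 3 min across 48°C-58°C, pooled, brought to 0.5% NP-40 at 4°C and spun at 21,000xg for 90 min, with the supernatant taken as soluble protein. TMTpro 16plex LC-MS/MS with equalised channel sums quantified that protein. Values are log-two fold changes in thermal stability relative to solvent controls, taken from duplicates.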

[1] = compound: Cc1nc(Nc2n[nH]c3c2CN(C(=O)N[C@H](CN(C)C)c2ccccc2)C3(C)C)c2sccc2n1
In short: as §1

dasatinib = compound: Cc1nc(Nc2ncc(C(=O)Nc3c(C)cccc3Cl)s2)cc(N2CCN(CCO)CC2)n1 [dasatinib]
In short: as §1

[2] = compound: Cc1ncc(-c2ccnc(Nc3ccc(S(C)(=O)=O)cc3)n2)n1C(C)C
In short: as §1

[3] = compound: Cn1cc(-c2ccc3c(c2)CCN3C(=O)Cc2cccc(C(F)(F)F)c2)c2c(N)ncnc21
In short: as §1

quisinostat = compound: Cn1cc(CNCC2CCN(c3ncc(C(=O)NO)cn3)CC2)c2ccccc21 [quisinostat]
In short: as §1

tipifarnib = compound: Cn1cncc1[C@@](N)(c1ccc(Cl)cc1)c1ccc2c(c1)c(-c1cccc(Cl)c1)cc(=O)n2C [tipifarnib]
In short: as §1

[4] = compound: NC(=O)Nc1cc(-c2cccc(F)c2)sc1C(=O)N[C@H]1CCCNC1
In short: as §1

[5] = compound: NC(=O)c1cnc(N[C@@H]2CCCC[C@@H]2N)nc1Nc1cccc(-n2nccn2)c1
In short: as §1

[6] = compound: NC1(c2ccc(-c3nc4ccn5c(=O)[nH]nc5c4cc3-c3ccccc3)cc2)CCC1
In short: as §1

Chain of UniProt Q9BRS2 (Q9BRS2 whole entry, looked up): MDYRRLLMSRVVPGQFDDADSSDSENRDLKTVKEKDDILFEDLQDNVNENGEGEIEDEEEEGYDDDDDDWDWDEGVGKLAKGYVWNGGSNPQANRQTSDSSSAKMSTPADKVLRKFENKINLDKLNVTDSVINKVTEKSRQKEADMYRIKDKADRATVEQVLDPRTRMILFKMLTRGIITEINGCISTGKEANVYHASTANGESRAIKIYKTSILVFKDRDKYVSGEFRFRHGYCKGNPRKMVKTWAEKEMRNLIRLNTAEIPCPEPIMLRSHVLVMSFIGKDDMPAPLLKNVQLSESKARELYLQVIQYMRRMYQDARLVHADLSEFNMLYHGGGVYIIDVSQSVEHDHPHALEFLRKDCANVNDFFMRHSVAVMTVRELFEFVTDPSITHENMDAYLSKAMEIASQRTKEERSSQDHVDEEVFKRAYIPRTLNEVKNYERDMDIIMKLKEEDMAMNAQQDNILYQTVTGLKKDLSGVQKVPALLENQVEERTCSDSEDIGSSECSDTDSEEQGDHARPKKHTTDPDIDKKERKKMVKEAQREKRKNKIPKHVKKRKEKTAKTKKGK
Chain of UniProt Q9H0U4 (Q9H0U4 whole entry, looked up): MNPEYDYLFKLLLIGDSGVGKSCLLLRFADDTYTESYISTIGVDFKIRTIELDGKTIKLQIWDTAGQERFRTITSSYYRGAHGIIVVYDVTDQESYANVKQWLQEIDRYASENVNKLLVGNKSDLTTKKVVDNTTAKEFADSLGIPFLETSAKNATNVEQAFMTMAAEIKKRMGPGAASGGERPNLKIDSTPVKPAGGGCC
Chain of UniProt Q9UL25 (Q9UL25 whole entry, looked up): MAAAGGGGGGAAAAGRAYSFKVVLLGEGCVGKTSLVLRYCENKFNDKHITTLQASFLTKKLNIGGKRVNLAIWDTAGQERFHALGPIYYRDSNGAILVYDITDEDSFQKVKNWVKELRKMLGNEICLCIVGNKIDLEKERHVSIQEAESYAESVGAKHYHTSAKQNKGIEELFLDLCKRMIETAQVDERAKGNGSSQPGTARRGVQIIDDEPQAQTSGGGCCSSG
Chain of UniProt Q5HYI8 (Q5HYI8 whole entry, looked up): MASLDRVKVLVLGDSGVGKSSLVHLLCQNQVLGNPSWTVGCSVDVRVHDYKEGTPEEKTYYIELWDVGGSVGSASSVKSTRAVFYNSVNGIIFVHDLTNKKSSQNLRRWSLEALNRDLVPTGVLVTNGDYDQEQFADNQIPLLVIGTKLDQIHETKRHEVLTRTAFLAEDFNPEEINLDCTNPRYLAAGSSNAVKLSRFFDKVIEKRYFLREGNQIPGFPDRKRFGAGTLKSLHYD
Chain of UniProt O75582 (O75582 whole entry, looked up): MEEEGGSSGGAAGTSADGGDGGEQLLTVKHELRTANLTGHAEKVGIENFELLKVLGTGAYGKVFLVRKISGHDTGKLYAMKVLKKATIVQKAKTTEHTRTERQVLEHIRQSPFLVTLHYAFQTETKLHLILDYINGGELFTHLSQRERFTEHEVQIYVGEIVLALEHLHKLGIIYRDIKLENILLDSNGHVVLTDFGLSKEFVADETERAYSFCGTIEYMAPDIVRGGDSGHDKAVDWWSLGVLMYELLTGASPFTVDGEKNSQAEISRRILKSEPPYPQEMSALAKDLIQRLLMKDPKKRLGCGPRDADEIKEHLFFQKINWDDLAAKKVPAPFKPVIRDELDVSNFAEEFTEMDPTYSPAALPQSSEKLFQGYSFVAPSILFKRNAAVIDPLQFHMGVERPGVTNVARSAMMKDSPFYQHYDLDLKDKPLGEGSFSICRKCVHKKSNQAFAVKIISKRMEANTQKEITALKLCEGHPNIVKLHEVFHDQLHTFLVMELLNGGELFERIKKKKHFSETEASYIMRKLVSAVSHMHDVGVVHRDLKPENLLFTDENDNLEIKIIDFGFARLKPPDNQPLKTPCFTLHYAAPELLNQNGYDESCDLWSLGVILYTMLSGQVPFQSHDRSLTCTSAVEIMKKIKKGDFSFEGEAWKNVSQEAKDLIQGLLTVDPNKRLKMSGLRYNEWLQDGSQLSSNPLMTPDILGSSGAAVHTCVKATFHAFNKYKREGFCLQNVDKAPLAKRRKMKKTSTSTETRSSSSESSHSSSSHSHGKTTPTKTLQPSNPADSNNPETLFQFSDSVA
Chain of UniProt O43819 (O43819 whole entry, looked up): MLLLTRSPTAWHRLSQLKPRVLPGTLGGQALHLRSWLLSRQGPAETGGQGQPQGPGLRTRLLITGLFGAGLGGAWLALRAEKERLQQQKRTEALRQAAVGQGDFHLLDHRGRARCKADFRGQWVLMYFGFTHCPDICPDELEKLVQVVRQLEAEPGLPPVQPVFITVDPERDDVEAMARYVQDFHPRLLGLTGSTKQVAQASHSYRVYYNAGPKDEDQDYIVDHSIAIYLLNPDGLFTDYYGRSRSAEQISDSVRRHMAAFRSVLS
Chain of UniProt Q05823 (Q05823 whole entry, looked up): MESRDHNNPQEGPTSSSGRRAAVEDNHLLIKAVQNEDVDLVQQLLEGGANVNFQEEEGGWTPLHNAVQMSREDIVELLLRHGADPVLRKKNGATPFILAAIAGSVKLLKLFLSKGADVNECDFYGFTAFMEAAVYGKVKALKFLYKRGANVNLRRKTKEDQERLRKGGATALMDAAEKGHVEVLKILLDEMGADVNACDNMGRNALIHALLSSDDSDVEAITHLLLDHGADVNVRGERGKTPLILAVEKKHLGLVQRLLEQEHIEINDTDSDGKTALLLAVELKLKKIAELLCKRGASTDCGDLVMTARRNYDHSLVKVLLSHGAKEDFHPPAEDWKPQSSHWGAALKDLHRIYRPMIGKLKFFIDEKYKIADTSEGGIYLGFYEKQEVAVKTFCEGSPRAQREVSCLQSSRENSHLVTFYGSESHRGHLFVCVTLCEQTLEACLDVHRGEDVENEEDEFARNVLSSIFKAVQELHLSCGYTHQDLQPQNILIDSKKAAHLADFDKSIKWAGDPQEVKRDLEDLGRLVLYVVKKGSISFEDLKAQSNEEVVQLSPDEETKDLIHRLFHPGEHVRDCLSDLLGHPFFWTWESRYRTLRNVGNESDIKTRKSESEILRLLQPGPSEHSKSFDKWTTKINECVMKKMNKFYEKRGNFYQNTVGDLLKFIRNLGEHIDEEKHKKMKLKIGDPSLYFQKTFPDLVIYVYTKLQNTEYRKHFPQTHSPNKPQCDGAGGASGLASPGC
Chain of UniProt P31040 (P31040 whole entry, looked up): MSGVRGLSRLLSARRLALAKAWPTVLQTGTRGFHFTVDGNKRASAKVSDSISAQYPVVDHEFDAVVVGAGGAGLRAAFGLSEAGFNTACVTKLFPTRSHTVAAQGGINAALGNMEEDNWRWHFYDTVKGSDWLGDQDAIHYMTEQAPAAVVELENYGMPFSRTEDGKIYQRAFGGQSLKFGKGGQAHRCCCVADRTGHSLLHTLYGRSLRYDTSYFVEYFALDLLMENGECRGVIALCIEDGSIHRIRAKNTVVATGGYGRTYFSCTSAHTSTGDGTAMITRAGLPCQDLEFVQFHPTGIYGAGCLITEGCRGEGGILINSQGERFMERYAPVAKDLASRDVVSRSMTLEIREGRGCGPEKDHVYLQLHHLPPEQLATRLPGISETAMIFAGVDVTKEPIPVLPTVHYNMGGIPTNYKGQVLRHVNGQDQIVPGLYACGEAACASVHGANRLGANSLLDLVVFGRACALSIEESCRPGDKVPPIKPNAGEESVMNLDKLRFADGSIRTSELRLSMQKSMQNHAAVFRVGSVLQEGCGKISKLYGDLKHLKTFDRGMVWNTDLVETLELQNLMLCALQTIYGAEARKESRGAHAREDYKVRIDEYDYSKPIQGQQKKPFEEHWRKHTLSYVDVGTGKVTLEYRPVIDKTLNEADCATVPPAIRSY
Chain of UniProt P54136 (P54136 whole entry, looked up): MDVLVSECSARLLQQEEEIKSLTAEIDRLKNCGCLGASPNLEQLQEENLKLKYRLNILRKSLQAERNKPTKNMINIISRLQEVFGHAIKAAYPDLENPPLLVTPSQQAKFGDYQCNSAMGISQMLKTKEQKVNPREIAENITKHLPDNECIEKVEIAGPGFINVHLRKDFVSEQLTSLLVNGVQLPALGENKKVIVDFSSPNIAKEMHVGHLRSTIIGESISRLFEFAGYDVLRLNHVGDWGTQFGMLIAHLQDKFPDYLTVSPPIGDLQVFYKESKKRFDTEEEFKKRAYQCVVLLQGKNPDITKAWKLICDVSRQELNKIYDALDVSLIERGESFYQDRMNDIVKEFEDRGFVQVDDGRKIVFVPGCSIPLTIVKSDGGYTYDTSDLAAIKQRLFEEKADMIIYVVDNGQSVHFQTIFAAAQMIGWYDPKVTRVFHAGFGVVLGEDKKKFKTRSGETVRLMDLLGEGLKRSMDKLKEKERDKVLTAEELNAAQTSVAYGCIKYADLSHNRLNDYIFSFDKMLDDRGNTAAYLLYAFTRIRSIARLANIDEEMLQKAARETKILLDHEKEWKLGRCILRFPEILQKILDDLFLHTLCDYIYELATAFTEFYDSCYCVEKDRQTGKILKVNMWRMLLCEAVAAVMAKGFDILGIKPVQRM
Chain of UniProt Q9H0R6 (Q9H0R6 whole entry, looked up): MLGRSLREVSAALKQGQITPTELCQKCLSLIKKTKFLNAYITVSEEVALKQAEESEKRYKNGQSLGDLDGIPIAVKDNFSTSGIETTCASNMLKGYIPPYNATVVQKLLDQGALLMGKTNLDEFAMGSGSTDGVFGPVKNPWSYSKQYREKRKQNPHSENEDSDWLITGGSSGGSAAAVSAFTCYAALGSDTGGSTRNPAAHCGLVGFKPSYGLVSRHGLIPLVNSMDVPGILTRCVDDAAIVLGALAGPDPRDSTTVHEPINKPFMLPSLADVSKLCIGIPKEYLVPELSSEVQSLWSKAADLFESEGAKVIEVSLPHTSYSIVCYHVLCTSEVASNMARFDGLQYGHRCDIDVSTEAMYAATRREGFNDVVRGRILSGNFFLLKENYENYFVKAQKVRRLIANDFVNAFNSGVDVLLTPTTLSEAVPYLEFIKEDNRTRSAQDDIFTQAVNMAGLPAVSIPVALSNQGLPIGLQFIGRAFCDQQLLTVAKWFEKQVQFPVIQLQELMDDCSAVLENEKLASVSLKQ

Target	log2 fold change (nilotinib)	log2 fold change [1]	log2 fold change (dasatinib)	log2 fold change [2]	log2 fold change [3]	log2 fold change (quisinostat)	log2 fold change (tipifarnib)	log2 fold change [4]	log2 fold change [5]	log2 fold change [6]
QRSL1 (UniProt Q9H0R6)	-0.022	0.031	-0.018	0.069	0.07	-0.054	-0.002	0.034	-0.02	-0.031
SCAF1 (UniProt Q9H7N4)	-0.053	0.115	-0.018	-0.13	-0.042	-0.019	-0.06	-0.028	-0.014	0.1
RABL3 (UniProt Q5HYI8)	0.049	-0.03	-0.077	-0.051	0.01	-0.056	0.08	0.084	-0.003	0.267
RAB1B (UniProt Q9H0U4)	0.016	0.003	-0.058	-0.029	-0.001	0.016	-0.04	-0.052	-0.041	0.002
REEP5 (UniProt Q00765)	0.107	-0.011	0.056	0.003	-0.012	0.005	0.026	-0.024	0	-0.023
RCAN1 (UniProt P53805)	-0.457 (active)	0.008	0.023	-0.055	0.038	-0.217	0.131	0.117	0.088	0.036
SEC24D isoform 2 (UniProt O94855)	-0.006	-0.016	-0.004	-0.029	0.002	0.01	0.001	-0.012	-0.004	0.006
RAD17 (UniProt O75943)	-0.027	0.073	-0.064	-0.023	0	-0.032	-0.085	0.038	–	–
RBSN (UniProt Q9H1K0)	-0.047	0.057	-0.106	0.034	-0.004	-0.04	-0.036	0.05	0.039	0.029
RAC2 (UniProt P15153)	-0.025	-0.076	-0.068	0.015	-0.093	0.021	0	0.001	0.04	0.017
RPL8 (UniProt P62917)	-0.005	-0.004	0.035	-0.028	-0.013	0.222 (active)	0.027	-0.019	-0.008	-0.006
RNASEL (UniProt Q05823)	-0.034	0.035	-0.014	-0.013	0.02	-0.06	-0.016	0.042	0.026	-0.064
RHOU (UniProt Q7L0Q8)	-0.032	-0.028	-0.004	0.114	0.145	-0.053	0.12	0.035	-0.045	0.033
SCO2 (UniProt O43819)	0.15	-0.283	-0.05	-0.337	0.106	0.007	-0.062	-0.005	0.05	-0.1
SAR1B (UniProt Q9Y6B6)	0.202	0.101	0.047	-0.013	-0.038	0.028	-0.217	-0.02	-0.092	-0.016
RIOK2 (UniProt Q9BVS4)	0.002	0.034	0.01	0.537 (active)	-0.023	-0.054	-0.013	0.05	0.198	-0.03
RARS (UniProt P54136)	0.004	0	-0.074	-0.017	0.038	-0.017	0.006	0.049	0.015	-0.023
RHOA (UniProt P61586)	-0.08	0.104	0.017	-0.008	-0.013	0.167	-0.021	-0.004	0.008	-0.062
RIOK1 (UniProt Q9BRS2)	-0.018	0.06	-0.018	0.072	0.008	-0.007	0.003	-0.012	-0.033	-0.072
RCOR1 (UniProt Q9UKL0)	-0.024	-0.006	-0.054	0.009	0.003	0.015	-0.022	0.043	-0.015	0.099
RPL36AL (UniProt Q969Q0)	0.034	0.038	0.094	0.055	0.04	0.329 (active)	0.058	0.01	-0.026	-0.009
RCOR3 isoform 3 (UniProt Q9P2K3)	-0.016	-0.028	-0.052	0.038	0.01	0.022	0.011	0.03	0.029	0.014
REEP6 (UniProt Q96HR9)	0.058	0.1	0.204	0.041	0.009	-0.072	0.001	-0.03	0.155	-0.023
SDHA (UniProt P31040)	0.035	0.009	0.016	0.004	-0.033	-0.022	-0.034	-0.037	-0.013	0.007
SBF1 isoform 4 (UniProt O95248)	-0.018	-0.041	0.092	-0.046	0.047	-0.103	0.162	0.12	0.039	0.091
RPS6KA5 (UniProt O75582)	-0.037	0.004	-0.006	-0.079	0.065	0.062	0.042	0.073	-0.086	-0.127
SAP30 (UniProt O75446)	0.104	-0.464 (active)	-0.063	-0.124	0.012	-0.111	-0.026	0.037	-0.035	–
RSU1 (UniProt Q15404)	0.011	-0.011	0.007	-0.028	0.001	0.112	0.016	-0.002	0.007	0.002
RPS9 (UniProt P46781)	0.001	-0.023	0.067	-0.039	0.023	0.141	0.022	-0.037	-0.015	0.039
RAB21 (UniProt Q9UL25)	0.069	-0.036	0.043	-0.017	-0.022	-0.023	-0.051	0.019	-0.017	-0.007

— the supplement of paper PMC10849652
